Key:
Experiment in all cases: DAPPL (digital affinity profiling via proximity ligation, sequencing); 10 mM Tris-HCl pH 7.5, 50 mM NaCl, 1 mM DTT, 4% glycerol, room temperature, 30 min; GST-TFs on glutathione beads, 16-mer random dsDNA library, 0.1% formaldehyde crosslink after washing; high values mean tight binding
FEV = molecular target: T1, FEV (Homo sapiens, UniProt Q99581 1-238); conditions: protein: recombinant; tags: N-terminal GST; dsDNA, one strand shown
T1 sequence: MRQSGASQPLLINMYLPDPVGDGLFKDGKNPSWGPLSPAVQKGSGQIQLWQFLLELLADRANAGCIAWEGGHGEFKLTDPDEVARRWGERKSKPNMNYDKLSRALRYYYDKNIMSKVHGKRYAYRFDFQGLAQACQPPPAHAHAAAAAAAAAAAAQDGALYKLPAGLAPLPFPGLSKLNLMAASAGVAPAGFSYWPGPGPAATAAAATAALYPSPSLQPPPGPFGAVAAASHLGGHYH
Procedure, shortened: (§1)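 Beads coated with glutathione captured GST-fused human transcription factors that had been expressed in yeast, and the factors were then given DNA barcodes and pooled with a tag-only sample. The pools were incubated with 200 nmole of a random double-stranded 16-mer DNA library in Tris/NaCl/DTT/glycerol buffer for 30 min at room temperature, washed, crosslinked with 0.1% formaldehyde and proximity-ligated with BsaI/T4 ligase at 37 °C for 1 h. PCR amplification and Illumina NextSeq500 sequencing came last. Binding signal is each hexamer's read frequency for a factor divided by its frequency for the tag-only sample.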

ETV5 = ETV5 (Homo sapiens, UniProt P41161 1-510); conditions: protein: recombinant; tags: N-terminal GST; dsDNA, one strand shown
ETV5, sequence (P41161 whole entry): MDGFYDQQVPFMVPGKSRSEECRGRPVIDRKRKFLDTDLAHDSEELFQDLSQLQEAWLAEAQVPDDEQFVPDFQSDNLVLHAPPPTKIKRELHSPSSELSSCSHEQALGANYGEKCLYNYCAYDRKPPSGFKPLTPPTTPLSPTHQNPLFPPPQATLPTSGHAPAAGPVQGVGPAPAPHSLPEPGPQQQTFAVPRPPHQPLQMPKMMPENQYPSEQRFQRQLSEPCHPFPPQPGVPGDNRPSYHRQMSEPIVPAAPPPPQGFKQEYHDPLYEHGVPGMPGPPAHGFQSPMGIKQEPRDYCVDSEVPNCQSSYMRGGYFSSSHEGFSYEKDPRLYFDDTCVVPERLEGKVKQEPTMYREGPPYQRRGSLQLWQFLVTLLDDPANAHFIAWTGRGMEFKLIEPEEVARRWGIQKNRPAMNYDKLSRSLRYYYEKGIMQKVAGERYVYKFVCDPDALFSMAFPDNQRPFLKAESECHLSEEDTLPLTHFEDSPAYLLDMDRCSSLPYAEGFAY
Procedure, shortened: as §1

HSF1 = HSF1 (Homo sapiens, UniProt Q00613 1-529); conditions: protein: recombinant; tags: N-terminal GST; chain copies: 3; dsDNA, one strand shown
HSF1, sequence (Q00613 whole entry): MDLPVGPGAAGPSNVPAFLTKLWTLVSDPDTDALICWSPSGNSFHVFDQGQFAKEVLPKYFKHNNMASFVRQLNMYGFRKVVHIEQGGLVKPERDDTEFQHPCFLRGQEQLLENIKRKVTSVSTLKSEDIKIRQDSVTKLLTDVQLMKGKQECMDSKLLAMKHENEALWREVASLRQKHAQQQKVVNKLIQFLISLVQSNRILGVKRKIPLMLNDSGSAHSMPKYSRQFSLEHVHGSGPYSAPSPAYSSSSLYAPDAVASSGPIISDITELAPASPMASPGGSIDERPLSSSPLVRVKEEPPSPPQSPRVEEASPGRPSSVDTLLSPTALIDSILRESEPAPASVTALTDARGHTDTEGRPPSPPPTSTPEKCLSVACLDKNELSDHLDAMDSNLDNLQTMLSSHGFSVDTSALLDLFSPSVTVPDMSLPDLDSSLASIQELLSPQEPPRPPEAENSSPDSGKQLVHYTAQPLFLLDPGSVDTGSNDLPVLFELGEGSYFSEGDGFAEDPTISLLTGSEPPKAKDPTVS
Procedure, shortened: as §1

SPIC = molecular target: T2, SPIC (Homo sapiens, UniProt Q8N5J4 1-248); conditions: protein: recombinant; tags: N-terminal GST; dsDNA, one strand shown
T2 sequence: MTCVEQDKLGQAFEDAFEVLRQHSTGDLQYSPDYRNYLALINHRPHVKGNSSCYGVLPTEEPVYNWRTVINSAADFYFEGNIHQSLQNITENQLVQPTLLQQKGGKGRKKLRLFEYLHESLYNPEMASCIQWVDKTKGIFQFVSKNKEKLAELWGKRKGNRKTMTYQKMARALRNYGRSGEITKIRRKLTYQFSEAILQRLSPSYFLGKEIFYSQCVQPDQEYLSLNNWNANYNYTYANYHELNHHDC
Procedure, shortened: as §1

ELF4 = ELF4 (Homo sapiens, UniProt Q99607 1-663); conditions: protein: recombinant; tags: N-terminal GST; dsDNA, one strand shown
ELF4, sequence (Q99607 whole entry): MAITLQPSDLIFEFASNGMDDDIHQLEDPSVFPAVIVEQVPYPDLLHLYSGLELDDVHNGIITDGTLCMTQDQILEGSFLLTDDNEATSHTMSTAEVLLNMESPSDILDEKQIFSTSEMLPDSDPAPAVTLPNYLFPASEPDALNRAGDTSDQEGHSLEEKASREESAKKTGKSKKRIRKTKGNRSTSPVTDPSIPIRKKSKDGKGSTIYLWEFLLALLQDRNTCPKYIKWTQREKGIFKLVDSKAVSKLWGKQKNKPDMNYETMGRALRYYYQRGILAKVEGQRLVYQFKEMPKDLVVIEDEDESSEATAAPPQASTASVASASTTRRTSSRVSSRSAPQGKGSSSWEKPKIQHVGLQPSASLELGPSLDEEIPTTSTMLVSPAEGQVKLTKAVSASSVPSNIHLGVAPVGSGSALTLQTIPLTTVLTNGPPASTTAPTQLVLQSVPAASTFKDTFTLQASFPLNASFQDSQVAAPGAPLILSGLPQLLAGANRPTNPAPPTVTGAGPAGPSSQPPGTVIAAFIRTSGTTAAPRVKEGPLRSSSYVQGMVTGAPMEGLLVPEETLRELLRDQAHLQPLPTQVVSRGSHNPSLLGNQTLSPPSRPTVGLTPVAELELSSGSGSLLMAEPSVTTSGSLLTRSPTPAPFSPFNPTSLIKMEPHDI
Procedure, shortened: as §1

ELK4 = molecular target: T3, ELK4 (Homo sapiens, UniProt P28324-2 1-405); conditions: protein: recombinant; tags: N-terminal GST; dsDNA, one strand shown
T3 sequence: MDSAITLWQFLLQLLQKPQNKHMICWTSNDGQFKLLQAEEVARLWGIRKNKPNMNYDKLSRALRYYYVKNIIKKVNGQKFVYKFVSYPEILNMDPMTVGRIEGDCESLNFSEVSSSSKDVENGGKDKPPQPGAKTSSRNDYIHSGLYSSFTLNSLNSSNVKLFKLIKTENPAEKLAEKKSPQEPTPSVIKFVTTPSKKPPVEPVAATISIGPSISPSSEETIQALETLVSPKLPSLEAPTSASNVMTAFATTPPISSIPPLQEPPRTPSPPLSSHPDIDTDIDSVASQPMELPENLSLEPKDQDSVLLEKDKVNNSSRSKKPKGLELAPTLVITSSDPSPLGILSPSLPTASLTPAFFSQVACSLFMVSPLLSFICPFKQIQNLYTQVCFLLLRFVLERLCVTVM
Procedure, shortened: as §1

ETV2 = molecular target: T4, ETV2 (Homo sapiens, UniProt O00321 1-342); conditions: protein: recombinant; tags: N-terminal GST; dsDNA, one strand shown
T4 sequence: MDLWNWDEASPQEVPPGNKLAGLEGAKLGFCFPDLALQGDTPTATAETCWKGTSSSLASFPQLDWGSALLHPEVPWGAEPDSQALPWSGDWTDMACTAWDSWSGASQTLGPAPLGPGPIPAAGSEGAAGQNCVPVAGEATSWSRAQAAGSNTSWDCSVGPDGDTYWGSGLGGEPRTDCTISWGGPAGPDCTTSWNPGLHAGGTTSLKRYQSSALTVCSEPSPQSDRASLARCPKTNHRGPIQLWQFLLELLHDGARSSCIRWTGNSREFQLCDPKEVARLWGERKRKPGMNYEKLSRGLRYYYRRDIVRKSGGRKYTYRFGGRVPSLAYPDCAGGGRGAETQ
Procedure, shortened: as §1

ELF3 = molecular target: T5, ELF3 (Homo sapiens, UniProt P78545 1-371); conditions: protein: recombinant; tags: N-terminal GST; dsDNA, one strand shown
T5 sequence: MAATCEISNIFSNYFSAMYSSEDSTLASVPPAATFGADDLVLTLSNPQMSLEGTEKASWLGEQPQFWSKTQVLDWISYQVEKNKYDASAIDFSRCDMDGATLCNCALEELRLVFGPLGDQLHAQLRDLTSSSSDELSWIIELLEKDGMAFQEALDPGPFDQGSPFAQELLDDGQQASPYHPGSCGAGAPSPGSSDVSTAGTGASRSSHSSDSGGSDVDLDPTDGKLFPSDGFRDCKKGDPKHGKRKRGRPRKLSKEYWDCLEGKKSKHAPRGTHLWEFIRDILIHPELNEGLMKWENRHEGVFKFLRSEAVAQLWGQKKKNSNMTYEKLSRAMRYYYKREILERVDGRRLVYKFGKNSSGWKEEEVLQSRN
Procedure, shortened: as §1

CRX = CRX (Homo sapiens, UniProt O43186 1-299); conditions: protein: recombinant; tags: N-terminal GST; dsDNA, one strand shown
CRX, sequence (O43186 whole entry): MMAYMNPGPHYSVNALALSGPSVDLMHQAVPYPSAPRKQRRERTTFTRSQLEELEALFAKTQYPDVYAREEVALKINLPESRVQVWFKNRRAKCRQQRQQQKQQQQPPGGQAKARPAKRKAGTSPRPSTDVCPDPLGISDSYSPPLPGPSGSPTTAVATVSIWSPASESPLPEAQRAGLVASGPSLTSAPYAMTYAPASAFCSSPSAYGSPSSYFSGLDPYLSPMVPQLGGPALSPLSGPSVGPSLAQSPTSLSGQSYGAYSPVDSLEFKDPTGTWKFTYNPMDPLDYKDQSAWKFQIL
Procedure, shortened: as §1

ETV1 = ETV1 (Homo sapiens, UniProt P50549 1-477); conditions: protein: recombinant; tags: N-terminal GST; dsDNA, one strand shown
ETV1, sequence (P50549 whole entry): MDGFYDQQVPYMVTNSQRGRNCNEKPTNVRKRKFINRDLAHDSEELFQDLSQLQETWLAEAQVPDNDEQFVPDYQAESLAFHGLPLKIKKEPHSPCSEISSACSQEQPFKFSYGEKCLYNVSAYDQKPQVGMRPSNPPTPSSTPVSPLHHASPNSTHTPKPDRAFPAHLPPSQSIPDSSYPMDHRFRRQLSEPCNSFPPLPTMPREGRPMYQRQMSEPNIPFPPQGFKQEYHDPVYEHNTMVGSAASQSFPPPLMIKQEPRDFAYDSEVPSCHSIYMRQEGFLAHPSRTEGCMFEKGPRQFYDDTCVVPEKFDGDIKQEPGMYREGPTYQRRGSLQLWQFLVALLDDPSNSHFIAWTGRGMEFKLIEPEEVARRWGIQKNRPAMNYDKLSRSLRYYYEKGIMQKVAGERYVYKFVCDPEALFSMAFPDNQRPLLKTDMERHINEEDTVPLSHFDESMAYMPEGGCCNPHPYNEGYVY
Procedure, shortened: as §1

Sequence: GCGATG
- binding signal (FEV): 1.22 fold enrichment (6-mer frequency, TF over GST control)
- binding signal (ETV5): 1.25 fold enrichment (6-mer frequency, TF over GST control)
- binding signal (HSF1): 1.08 fold enrichment (6-mer frequency, TF over GST control)
- binding signal (SPIC): 1.07 fold enrichment (6-mer frequency, TF over GST control)
- binding signal (ELF4): 1.21 fold enrichment (6-mer frequency, TF over GST control)
- binding signal (ELK4): 1.2 fold enrichment (6-mer frequency, TF over GST control)
- binding signal (ETV2): 1.25 fold enrichment (6-mer frequency, TF over GST control)
- binding signal (ELF3): 1.26 fold enrichment (6-mer frequency, TF over GST control)
- binding signal (CRX): 1.03 fold enrichment (6-mer frequency, TF over GST control)
- binding signal (ETV1): 1.15 fold enrichment (6-mer frequency, TF over GST control)
